In the supplement of paper PMC3334620:
Over roughly 33,000 sequences, “E-score (-0.5 to 0.5)” has its median near -0.0014; the highest 2% begin near 0.25. What follows is part of a selection rich in the highest values, with near analogues and random picks from the rest.

molecular target: T1, Cad1 (UniProt P24813); test: PBM E-score (8-mer binding enrichment) (E-score (-0.5 to 0.5)); higher = stronger / more preferred TF binding; settings: protein concentration: 100 nM; construct: GST-full length
T1 sequence: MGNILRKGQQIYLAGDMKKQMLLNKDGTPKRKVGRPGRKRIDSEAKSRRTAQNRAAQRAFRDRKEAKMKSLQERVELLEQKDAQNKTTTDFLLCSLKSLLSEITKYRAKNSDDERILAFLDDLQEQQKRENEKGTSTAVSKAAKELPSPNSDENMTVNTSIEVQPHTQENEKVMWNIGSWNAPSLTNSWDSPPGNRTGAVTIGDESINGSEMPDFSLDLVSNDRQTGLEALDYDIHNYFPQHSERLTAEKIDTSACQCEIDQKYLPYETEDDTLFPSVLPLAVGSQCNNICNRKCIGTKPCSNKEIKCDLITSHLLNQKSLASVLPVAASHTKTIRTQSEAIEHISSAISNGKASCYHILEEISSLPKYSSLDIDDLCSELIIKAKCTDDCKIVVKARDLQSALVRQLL
In short: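 Masliner-normalised scans of fluorescent anti-GST signal were the basis for scoring. That signal came from GST-tagged yeast transcription factors applied at about 100-200 nM to double-stranded universal all-10-mer Agilent arrays on fresh or once-stripped slides. Each ungapped eight-base word, pooled with its reverse complement, received an E-score from the Universal PBM Analysis Suite.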

| Sequence | PBM E-score |
| --- | --- |
| CATATCAG | -0.00093 |
| AAACATAA | -0.131 |
| CCAACTGG | 0.025 |
| AACAGGGC | 0.0552 |
| GCGGGATA | 0.0173 |
| GACTAAGC | 0.228 |
| CACATAAG | 0.00562 |
| AATCCACG | 0.048 |
| AGAGAATA | 0.0902 |
| GATATATC | 0.211 |
| CTCTCCTA | -0.129 |
| AGCCAACT | -0.117 |
| AACGAGCA | -0.0102 |
| TTGCGCAA | 0.258 |
| CCAAAATA | 0.147 |
| GGTAGTCA | -0.206 |
| AAATTATC | 0.246 |
| ATTAAAAA | 0.221 |
| CTCCCTGA | -0.247 |
| TCAGCTGA | 0.31 |
| CAGGTTCA | -0.134 |
| AATATGTC | 0.17 |
| CGATTCTC | 0.0405 |
| ACTCTAAG | -0.094 |
| ACTTAGTA | 0.213 |

| Sequence | PBM E-score |
| --- | --- |
| GGTAATCA | 0.203 |
| AACCGCGA | 0.287 |
| ATCTTTCC | 0.0734 |
| CTTATACC | 0.0668 |
| AAAAAATT | 0.12 |
| GCACCTCA | 0.0626 |
| AATATTGC | 0.294 |
| ATCCGGAA | 0.22 |
| CTTCAATC | -0.066 |
| CCGTTAAC | 0.0965 |
| ACATTCCG | 0.05 |
| AAATATAC | -0.0915 |
| GGTGCATA | 0.00671 |
| CATTGGAA | 0.0544 |
| GTTTGCAA | 0.0869 |
| ACTGATTA | 0.265 |
| CGACAGTC | -0.12 |
| CTATTTAA | -0.0377 |
| CATGTGCG | 0.173 |
| CCGCGAGA | -0.102 |
| GATTTCAA | 0.013 |
| AGGATGGG | -0.107 |
| GTTACTAA | 0.374 |
| CTTTGAAA | 0.116 |
| CATGCATG | 0.252 |

| Sequence | PBM E-score |
| --- | --- |
| ATTAGATG | 0.263 |
| GCATTCAA | 0.0687 |
| GAACGTTC | -0.0713 |
| GTTATTCA | 0.251 |
| GCTACATA | -0.00397 |
| CGACGTTC | -0.265 |
| GGTCGACA | 0.0882 |
| GGAAATTA | 0.208 |
| CTTAGTCC | -0.0572 |
| GGGTGGCA | -0.124 |
| ACCAGATG | -0.0464 |
| ACGCTAGC | -0.0932 |
| ACAGCACG | -0.0152 |
| CCGAAATA | 0.253 |
| AAGGGGCT | 0.0431 |
| CTATAATA | -0.101 |
| CGCCCTGC | -0.128 |
| ACGAAAAG | 0.0611 |
| CCAGGACA | 0.0769 |
| TCATGTCA | 0.139 |
| ATCAGAAG | -0.0366 |
| AGCGTGAG | -0.0272 |
| CGCACTAC | 0.0013 |
| CTTAATAC | -0.0147 |
| CCGGAAAA | 0.215 |

| Sequence | PBM E-score |
| --- | --- |
| ATTATCAG | -0.0126 |
| CGATCCCG | -0.265 |
| ACTAATCA | 0.344 |
| CTAATCGA | 0.315 |
| ATTATATG | 0.211 |
| AGTGTTAA | 0.255 |
| CGGGTTTC | 0.179 |
| TACTAGTA | 0.273 |
| AGTTCATA | 0.101 |
| ACGGCCCT | -0.0728 |
| CCCAGCAA | -0.0856 |
| CTAAGCAA | 0.0503 |
| ATAGGCAT | -0.202 |
| ATGTCACA | 0.306 |
| AAATAATT | 0.295 |
| AAAATTAC | 0.072 |
| ATTTGTGC | 0.148 |
| AATATCCA | 0.0727 |
| CATTAACA | 0.16 |
| CAAAATTA | 0.187 |
| GTAAGCGA | 0.281 |
| CATGCATA | 0.156 |
| CTGCTGTC | -0.0811 |
| CGTATTAG | 0.165 |
| ACCAGGCA | -0.169 |

| Sequence | PBM E-score |
| --- | --- |
| ACTATAGT | 0.293 |
| CAGTAAGA | 0.194 |
| CTAAGACC | -0.0662 |
| CGAGGTGC | 0.142 |
| CACGGATA | 0.22 |
| ACGAAAGT | 0.0253 |
| CGAGCGAG | 0.258 |
| ACTCATTA | 0.109 |
| ATATCAAA | 0.0329 |
| ATCAAGCC | -0.0325 |
| CATGTAAG | 0.129 |
| ATGATGCA | 0.222 |
| CAGATCGC | -0.038 |
| ATAAGCAC | 0.208 |
| AATTTAAC | 0.124 |
| CCAAATGC | -0.0453 |
| TCAGCACA | 0.172 |
| ATTTATAC | 0.226 |
| CATTACAA | 0.277 |
| GACGCTGA | 0.0912 |
| AAACATAT | 0.25 |
| GTTGCAGA | -0.0187 |
| CGCGCTGA | 0.219 |
| ACGAATAT | 0.268 |
| AATAAGCA | 0.343 |

| Sequence | PBM E-score |
| --- | --- |
| TCGTCTAA | -0.0389 |
| ACCAACGT | 0.0535 |
| AATTCGTC | 0.274 |
| ATTAGTTA | 0.362 |
| CGCAACGA | -0.00619 |
| ATTACGTG | 0.163 |
| ATACTACA | 0.264 |
| CAGCGGGC | 0.00044 |
| GTTCCGCA | 0.252 |
| CAAACCGA | 0.0658 |
| GCGGCCGC | 0.175 |
| ACATAATG | 0.172 |
| AAAATAAC | -0.0367 |
| ATATAATG | 0.0839 |
| ACGTAAGC | 0.287 |
| CTATTTGC | -0.0458 |
| AATTAGTG | 0.316 |
| CAGTCCAG | -0.0544 |
| AAAGATAG | 0.00786 |
| ACCAATAT | 0.306 |
| AGCCGCAT | -0.0263 |
| CGCTACTC | 0.0265 |
| ACGTTTGA | 0.0358 |
| ACAATACA | 0.0445 |
| AATAGGGT | 0.0291 |

| Sequence | PBM E-score |
| --- | --- |
| CACAGTAA | 0.291 |
| GACCGTAA | -0.061 |
| AGCGTACG | 0.00701 |
| ATTATAAA | 0.276 |
| CCGAAACA | 0.0714 |
| TAATCGGA | 0.152 |
| CGGCACAA | -0.103 |
| GATAAGCA | 0.154 |
| ATAATCTA | 0.185 |
| GGTCGCTA | -0.112 |
| CTTGCTAC | -0.0445 |
| ACAAATTA | 0.295 |
| ACTACTAC | 0.0727 |
| GCAAGGCC | 0.0338 |
| ATTATCGG | 0.0117 |
| CATATCAA | 0.259 |
| GTGACCAA | 0.0231 |
| CCCGCGCG | 0.298 |
| TAATATAA | 0.332 |
| CTAATCTA | 0.0215 |
| GACATGTA | 0.0721 |
| CGAATACC | -0.104 |
